Screening results from PubChem BioAssay.
MCF10A rereplic: inducers of DNA re-replication in MCF 10A breast cells; MCF 10A DNA re-replication, Hoechst nuclear intensity, 48 h; Potency, µM (doses to about 46.1 µM), for inactives: at the highest dose activity, positive = re-replication, hits mostly activators; 2.9% of 350,000 active; AID 624296; also: % of control where 0% means no effect; nearly all actives have a fitted effect of over 50% in size
VP16 counter: counter-screen for ROR gamma inhibitors: Gal4-VP16 reporter; Drosophila S2 Gal4-VP16 UAS-luciferase, luminescence, 20 h; 3.5% of 310,000 active; AID 2546; Potency, µM (highest dose often 53.6 µM), for the others: at the top dose activity, negative = inhibition, actives largely listed as inhibitors;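 also: Gal4-VP16 expression switched on by copper sulfate through the metallothionein promoter; % is scaled to controls: 0 for no effect and ±100 for the full control effect; nearly all actives have a fitted effect of over 50% in size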
RORg inh: blocks mouse ROR gamma transcriptional activity | P51450 | Drosophila S2 Gal4-RORgamma UAS-luciferase reporter, 20 h | Potency, µM (doses to about 53.6 µM), inactives show top-dose activity change, negative = inhibition, actives largely listed as inhibitors | 5.4% of 310,000 active | AID 2551; also: % is scaled to controls: 0 for no effect and ±100 for the full control effect; nearly all actives have a fitted effect of over 60% in size
Target sequence (P51450 whole entry, looked up, the tested form may be a part): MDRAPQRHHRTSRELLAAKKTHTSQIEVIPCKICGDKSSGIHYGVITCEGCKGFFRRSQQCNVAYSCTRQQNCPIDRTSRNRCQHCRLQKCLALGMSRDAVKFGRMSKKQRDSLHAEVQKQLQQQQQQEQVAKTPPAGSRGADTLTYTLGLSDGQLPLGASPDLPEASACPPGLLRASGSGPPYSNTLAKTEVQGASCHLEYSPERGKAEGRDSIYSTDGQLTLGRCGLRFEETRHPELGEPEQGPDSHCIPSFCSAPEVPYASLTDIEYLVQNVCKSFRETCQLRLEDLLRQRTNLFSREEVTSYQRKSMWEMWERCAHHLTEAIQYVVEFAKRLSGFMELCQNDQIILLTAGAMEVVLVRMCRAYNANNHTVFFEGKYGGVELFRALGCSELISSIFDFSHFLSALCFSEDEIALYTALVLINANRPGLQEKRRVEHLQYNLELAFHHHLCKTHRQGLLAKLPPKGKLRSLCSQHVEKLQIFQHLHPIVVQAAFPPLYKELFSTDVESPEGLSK
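ROR gamma transcriptional activity was tracked as Gal4-UAS luciferase output in stably transfected Drosophila Schneider cells, with compound added 1 hr before 700 uM copper sulfate induction and a 20 hr ambient-temperature incubation.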
SW480 rerep: DNA re-replication induction in SW480 cells | SW480 DNA re-replication, Hoechst DNA content imaging, 48 h | AID 624297 | Potency, µM (doses to about 46.1 µM), inactives show at the highest dose re-replication activation, actives largely listed as activators | 1.8% of 340,000 active; also: % of control where 0% means no effect; nearly all actives have a fitted effect of over 55% in size
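Readout is total intensity of Hoechst-stained nuclei, excited at 405 nm and collected at 500-530 nm. Compound treatment lasted 48 hr at 37 C in 5% CO2 before staining.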
ELG1 repair inh: blocks ELG1-dependent DNA repair in HEK293T cells. Potency, µM (top dose mostly 46.1 µM), for the others: at the top dose activity change, negative = inhibition, usual class: inhibitors. 2.3% of 330,000 active. HEK293T ELG1-luciferase reporter, luminescence, 16 h; DNA damage induced by 5-fluorouridine; also: % is scaled to controls: 0 for no effect and ±100 for the full control effect; nearly all actives have a fitted effect of over 55% in size
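Quantitative HTS, concentration-response format. 2,000 cells/well co-treated with 5-fluorouridine and compound, 16 hr in 5% CO2 at 37 °C; ONE-Glo luminescence read after 30 min.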
* hit, by the source's call; [ ] = remark or other dose. Shown are actives, neighbours in structure and some others; about 10% of the full set was active somewhere. Calls follow the shape of the dose curve; as a rule, active = well fitted curve in the direction sought with a large enough effect; inconclusive = small, poorly fitted or top-dose-only effect, or another doubt; inactive = no such curve, though single readings can be large; an effect the other way counts as inactive or inconclusive. Potency is read from the fitted curve at half-maximal effect.

NC(N)=NS(=O)(=O)c1ccc(NC(=S)NC(=O)/C=C/c2ccccc2)cc1 was read as MCF10A rereplic inconclusive, VP16 counter -7%, RORg inh 10%[1.91 µM], SW480 rerep -35% and ELG1 repair inh 13%.
For Cc1ccc(NC(=O)CSc2nnc(-c3ccncc3)o2)cc1 the results were MCF10A rereplic 4%, VP16 counter -1%, RORg inh -33%, SW480 rerep -4% and ELG1 repair inh -3%.
CC(C)Oc1ccc(/C=C(/NC(=O)c2ccccc2)C(=O)NCCC(=O)O)cc1 was read as MCF10A rereplic -15%, VP16 counter -17%, RORg inh 11µM*, SW480 rerep -1% and ELG1 repair inh inconclusive.
For CCOCCCNC(=S)N1CCN(Cc2ccc3c(c2)OCO3)CC1 the results were MCF10A rereplic 6%, VP16 counter 0%, RORg inh -4%, SW480 rerep -2% and ELG1 repair inh -13%.
CCOC(=O)N/N=C/c1cn(CCCOc2ccc(C)cc2)c2ccccc12 was read as MCF10A rereplic 10%, VP16 counter 1.8µM*, RORg inh 1.4µM*, SW480 rerep inconclusive and ELG1 repair inh -2%.
Cc1ccc2nc(NC(=O)c3ccccc3F)sc2c1 was read as MCF10A rereplic 24%, VP16 counter 7.1µM*, RORg inh 1.3µM*, SW480 rerep 0%[9.22 µM] and ELG1 repair inh inconclusive.
`Cc1cc(C)n(CCN(C)C(=O)C2CCC(=O)N(CCN3CCOCC3)C2)n1` (stereo unspecified) gave MCF10A rereplic 0%, VP16 counter -3%, RORg inh 15%, SW480 rerep -7% and ELG1 repair inh 20%.
CC(C)Cn1c(N)c(C(=O)COC(=O)c2ccc(Br)cc2)c(=O)n(C)c1=O was read as MCF10A rereplic 4%, SW480 rerep 1% and ELG1 repair inh 21µM*.
COc1cccc(/C=C/C(=O)OCC(=O)c2c[nH]c3ccccc23)c1OC was read as MCF10A rereplic -7%, VP16 counter -9%, RORg inh -43%, SW480 rerep -7% and ELG1 repair inh 16µM*.
`Cc1nn(-c2ccccc2)c(C)c1/C=N/NC(=O)CSc1nnc(SCc2cccc3ccccc23)s1` gave MCF10A rereplic 16%, VP16 counter -5%, RORg inh 36%, SW480 rerep 2% and ELG1 repair inh -26%.
`C=CCOCC(O)Cn1c(N2CCCC2)nc2c1c(=O)n(C)c(=O)n2C` (stereo unspecified) gave MCF10A rereplic 1.3µM*, VP16 counter -4%, RORg inh 2%, SW480 rerep -36% and ELG1 repair inh 2%.
Screening Cc1cc(C(N)=O)c2ccccc2n1 returned MCF10A rereplic inconclusive, VP16 counter -7%, RORg inh -5%, SW480 rerep -2% and ELG1 repair inh -13%.
CCOc1ccc2nc(NC(=O)c3ccco3)sc2c1 was read as MCF10A rereplic -11%, VP16 counter inconclusive, RORg inh inconclusive, SW480 rerep 7% and ELG1 repair inh inconclusive.
For O=C(O)COc1ccccc1C(Nc1ccccn1)c1cc(Cl)c2cccnc2c1O (stereo unspecified) the results were MCF10A rereplic 18µM*, VP16 counter -2%, RORg inh inconclusive, SW480 rerep -2% and ELG1 repair inh -1%.
`Cc1ccc(NC(=S)Nc2cc(-c3ccccc3)[nH]n2)cc1Cl` gave MCF10A rereplic 11%, VP16 counter 2.2µM*, RORg inh 0.79µM*, SW480 rerep 4% and ELG1 repair inh -2%.
Screening Cc1ccc(NC(=O)C2=C(C(=O)O)CCCC2)cc1Br returned MCF10A rereplic 5%, VP16 counter 1%, RORg inh inconclusive, SW480 rerep 8.2µM* and ELG1 repair inh -2%.
COc1nc(N/N=C/c2ccccc2F)nc(N2CCCCC2)n1 was read as MCF10A rereplic -5%, VP16 counter -12%[0.365 µM], RORg inh inconclusive, SW480 rerep -1% and ELG1 repair inh -14%.
For CCOc1ccc2nc(NC(=O)Cn3[nH]c(=O)c4ccccc4c3=O)sc2c1 the results were MCF10A rereplic 21µM*, VP16 counter -3%, RORg inh inconclusive, SW480 rerep 123% and ELG1 repair inh inconclusive.
Screening Cn1cnnc1Sc1ccc(/C=C/C(=O)c2ccc(O)cc2)cc1[N+](=O)[O-] returned MCF10A rereplic inconclusive, VP16 counter inconclusive, RORg inh 10µM*, SW480 rerep -17% and ELG1 repair inh inconclusive.
N#Cc1c([N+](=O)[O-])cc([N+](=O)[O-])cc1S(=O)(=O)Cc1ccccc1 was read as MCF10A rereplic inconclusive, SW480 rerep 5.2µM* and ELG1 repair inh 16µM*.
`COCCN(Cc1ccccc1)C(=O)c1cc(-c2ccc(OC)c(OC)c2)nc2ccccc12` gave MCF10A rereplic inconclusive, VP16 counter inconclusive, RORg inh inconclusive, SW480 rerep inconclusive and ELG1 repair inh 12µM*.
Screening O=C(Nc1ccc(Cl)cc1)C1CCCN(c2ncnc3c2nc2n3CCCCC2)C1 (stereo unspecified) returned MCF10A rereplic 16µM*, VP16 counter -13%, RORg inh 41%, SW480 rerep 4% and ELG1 repair inh 23µM*.
COc1ccccc1NC(=O)c1sc(NC(=O)c2ccco2)c(C#N)c1C was read as MCF10A rereplic 16µM*, VP16 counter -5%, RORg inh -28%, SW480 rerep inconclusive and ELG1 repair inh -11%.
Screening O=C1C2C3C=CC(C4CC34)C2C(=O)N1/N=C/c1ccc([N+](=O)[O-])o1 (stereo unspecified) returned MCF10A rereplic 3.3µM*, VP16 counter 10µM*, RORg inh 13µM*, SW480 rerep 10µM* and ELG1 repair inh inconclusive.
For COc1ccc(CC(=O)NC(=S)Nc2cccc(C)c2)cc1 the results were MCF10A rereplic 3% and SW480 rerep -139%.
COc1ccccc1C(C)NS(=O)(=O)c1cccs1 (stereo unspecified) was read as VP16 counter -5%, RORg inh -16% and ELG1 repair inh -4%.
`CC1(C)COC(/C=C/c2cccc([N+](=O)[O-])c2)=N1` gave MCF10A rereplic 14µM*, VP16 counter 1.4µM*, RORg inh inconclusive, SW480 rerep inconclusive and ELG1 repair inh inconclusive.
`O=C(Nc1ccc(-c2csc(Nc3ccccc3)n2)cc1)c1cccc(C(F)(F)F)c1` gave MCF10A rereplic -15%, VP16 counter -27%, RORg inh inconclusive, SW480 rerep 13% and ELG1 repair inh inconclusive.
Cc1ccccc1N=C1Nc2ccccc2N[C@]12C[C@H]1CCC(=O)N3CC[C@@H](C2)[C@@H]13 was read as MCF10A rereplic -49% and SW480 rerep -7%.
`COCCNC(=O)C(c1cccs1)N(C(=O)Cn1nnc2ccccc21)c1ccccc1` (stereo unspecified) gave MCF10A rereplic -1%, RORg inh 3%[0.365 µM], SW480 rerep -5% and ELG1 repair inh 1%.
